# Measurements from PubChem BioAssay.
# Active and inactive are the calls of the source. Unless noted, no rule for the calls is given here.
# Legend:
# [1] = compound effects on lung adenocarcinoma cell viability – A549, calcein-AM fluorescence, 48 h, basal, profiling panel (AID 1162); conditions: higher = more signal; also: test concentration not given here
# [2] = compound effects on differentiated 3T3-L1 adipocyte viability – cell-based, 3T3-L1 adipocytes, calcein-AM fluorescence, 48 h, basal, profiling panel (AID 1163); conditions: 3T3-L1 adipocytes viability, higher = more signal; also: test concentration not given here
# [3] = compound effects on hepatocellular carcinoma cell viability – HepG2, calcein-AM fluorescence, 48 h, basal, profiling panel (AID 1164); conditions: higher = more signal; also: test concentration not given here
# [4] = compound effects on multiple myeloma cell viability – MM1S, calcein-AM fluorescence, 48 h, basal, profiling panel (AID 1165); conditions: higher = more signal; also: test concentration not given here
# [5] = calcein-AM signal in unstimulated myeloma cells – cell-based, calcein-AM fluorescence, 48 h, PK04 Diversity Set, profiling panel (AID 1166); conditions: RPMI8226 myeloma viability, higher = more signal;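 also: cells grown under basal conditions without added stimulus; test concentration not given here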
# [6] = JC-1 mitochondrial signal, unstimulated HepG2 cells – cell-based, JC-1 fluorescence, 24 h, 100 nL compound, profiling panel (AID 1167); conditions: HepG2 mitochondrial potential, higher = more signal; also: test concentration not given here
# [7] = JC-1 mitochondrial signal, unstimulated adipocytes – cell-based, JC-1 fluorescence, 3T3-L1 adipocytes, 24 h, 100 nL compound, profiling panel (AID 1168); conditions: JC-1 mitochondrial fluorescence, higher = more signal, called active from +8 up or from −8 down; also: test concentration not given here
# [8] = JC-1 mitochondrial signal, unstimulated myeloma cells – cell-based, JC-1 fluorescence, RPMI8226, 24 h, 100 nL compound, profiling panel (AID 1169); conditions: JC-1 mitochondrial potential fluorescence, higher = more signal; also: test concentration not given here
# [9] = JC-1 mitochondrial signal, unstimulated MM1S myeloma – cell-based, JC-1 fluorescence, 24 h, 100 nL compound, profiling panel (AID 1170); conditions: MM1S mitochondrial potential, higher = more signal; also: test concentration not given here
# [10] = resazurin metabolic signal in A549 cells – cell-based, resazurin fluorescence, 24 h, PK04 Diversity Set, profiling panel (AID 1171); conditions: A549 viability, higher = more signal, called active from +8 up or from −8 down; also: test concentration not given here
# [11] = resazurin metabolic signal in HepG2 cells – cell-based, resazurin fluorescence, 24 h, PK04 Diversity Set, profiling panel (AID 1172); conditions: HepG2 viability, higher = more signal; also: test concentration not given here
# [12] = budding yeast growth changes without added modifier – OD600, strain BY4716, 24 h, basal condition, primary screen (AID 1173); conditions: S. cerevisiae BY4716 growth, OD600, 24 h; higher = more signal, called active from +8 up or from −8 down
# [13] = viability profiling in MM1S myeloma cells – cell-based, resazurin fluorescence, basal, 24 h, PK04 Diversity Set, profiling panel (AID 1174); conditions: higher = more signal, called active from +8 up or from −8 down; also: test concentration not given here
# [14] = molecular target: Dihydroorotate dehydrogenase (quinone), mitochondrial (Plasmodium falciparum (isolate 3D7)) (UniProt Q08210); assay: inhibition of P. falciparum DHODH – biochemical, C-terminal His tag, absorbance 600 nm, primary screen (AID 1175); conditions: PfDHODH enzyme, DCIP absorbance 600 nm; higher = more signal, called active from +8 up or from −8 down;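 also: recombinant parasite enzyme with a five histidine tag at its C terminus; test concentration not given here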
# Dihydroorotate dehydrogenase (quinone), mitochondrial (Plasmodium falciparum (isolate 3D7)), sequence (Q08210 whole entry, looked up): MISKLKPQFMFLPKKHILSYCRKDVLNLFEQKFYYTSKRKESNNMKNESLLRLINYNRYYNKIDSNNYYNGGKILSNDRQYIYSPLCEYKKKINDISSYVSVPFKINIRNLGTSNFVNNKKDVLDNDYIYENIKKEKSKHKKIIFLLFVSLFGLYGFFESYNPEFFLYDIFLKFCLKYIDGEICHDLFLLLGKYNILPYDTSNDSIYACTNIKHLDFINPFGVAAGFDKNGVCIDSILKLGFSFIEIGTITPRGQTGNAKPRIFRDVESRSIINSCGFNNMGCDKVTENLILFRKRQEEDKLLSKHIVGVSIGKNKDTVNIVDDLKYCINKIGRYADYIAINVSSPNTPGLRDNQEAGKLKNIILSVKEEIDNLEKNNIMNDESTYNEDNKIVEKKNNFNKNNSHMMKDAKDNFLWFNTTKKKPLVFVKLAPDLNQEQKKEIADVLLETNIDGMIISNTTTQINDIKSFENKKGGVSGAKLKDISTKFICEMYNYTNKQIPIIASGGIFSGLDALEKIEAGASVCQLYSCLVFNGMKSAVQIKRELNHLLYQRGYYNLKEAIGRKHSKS
# [15] = inhibition of PAO1 biofilm formation – strain PAO1, LB-PBS medium, absorbance 600 nm, primary screen (AID 1176); also: test concentration not given here; conditions: P. aeruginosa PAO1 growth/biofilm, A600, 12 h; higher = more signal
# [16] = growth modulation of vineyard yeast isolate – strain RM11-1a, OD600, basal, 24 h, primary screen (AID 1177);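 also: cultures grown under basal conditions with no added stressor; test concentration not given here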; conditions: S. cerevisiae RM11-1a growth, OD600, 24 h; higher = more signal, called active from +8 up or from −8 down
# [17] = growth of efflux-deficient E. coli DRC39 – strain DRC39, OD650, 24 h, E. coli filamentation inducers, primary screen (AID 1178);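 also: growth measured as culture turbidity by optical density at 650 nm; test concentration not given here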; conditions: E. coli DRC39 acrAB, higher = more signal, called active from +8 up or from −8 down
# [18] = growth of efflux-deficient E. coli DRC39 – strain DRC39, OD650, 48 h, E. coli filamentation inducers, primary screen (AID 1179);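 also: screen aims at cell division blockers that make cells filament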; conditions: E. coli DRC39 delta-acrAB growth, higher = more signal, called active from +8 up or from −8 down
# [19] = viability profiling in RPMI8226 myeloma cells – cell-based, resazurin fluorescence, basal, 24 h, PK04 Diversity Set, profiling panel (AID 1180); conditions: higher = more signal;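 also: RPMI8826 multiple myeloma cell line at 5000 cells per well; test concentration not given here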
# [20] = molecular target: E3 ubiquitin-protein ligase XIAP (Homo sapiens) (UniProt P98170); assay: small molecules binding XIAP protein – biophysical, small-molecule microarray, fluorescence 635 nm, primary screen (AID 1181); conditions: higher = more signal;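 also: score merges 667 nm emission and signal to noise over triplicate slides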
# E3 ubiquitin-protein ligase XIAP (Homo sapiens), sequence (P98170 whole entry, looked up): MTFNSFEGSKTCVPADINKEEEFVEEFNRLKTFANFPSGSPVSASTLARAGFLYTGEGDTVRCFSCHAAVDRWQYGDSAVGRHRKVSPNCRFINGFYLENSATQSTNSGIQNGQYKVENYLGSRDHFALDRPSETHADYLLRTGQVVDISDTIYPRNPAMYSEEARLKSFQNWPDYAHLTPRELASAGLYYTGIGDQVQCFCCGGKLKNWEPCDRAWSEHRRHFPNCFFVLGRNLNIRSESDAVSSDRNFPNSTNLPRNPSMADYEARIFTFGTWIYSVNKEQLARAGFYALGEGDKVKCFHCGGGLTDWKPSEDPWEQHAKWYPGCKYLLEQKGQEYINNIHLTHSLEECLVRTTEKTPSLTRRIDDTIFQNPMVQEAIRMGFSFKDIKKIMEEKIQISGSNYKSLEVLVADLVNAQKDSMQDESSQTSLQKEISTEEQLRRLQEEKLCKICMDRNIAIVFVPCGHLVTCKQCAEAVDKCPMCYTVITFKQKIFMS
SMILES,z-score [1],z-score [2],z-score [3],z-score [4],z-score [5],z-score [6],z-score [7],z-score [8],z-score [9],z-score [10],z-score [11],z-score [12],z-score [13],composite z-score [14],z-score [15],z-score [16],z-score [17],z-score [18],z-score [19],composite z-score [20]
O=C1O[C@@H](c2ccccc2)[C@@H](c2ccccc2)N2[C@@H](c3ccc(O)cc3)[C@]3(C(=O)Nc4ccc(C#CCCO)cc43)[C@@H](C(=O)N3CCN(c4ncccn4)CC3)[C@H]12,-0.716,-0.0773,0.0219,0.441,0.1,-1.95,-0.252 (inactive),-0.681,-0.425,0.378 (inactive),1.13,1.94 (inactive),0.609 (inactive),0.378 (inactive),1.77 (inactive),2.96 (inactive),1.08 (inactive),0.602 (inactive),0.509,-0.197
Cc1ccc(S[C@]2(C(=O)NCC(F)(F)F)CC(=O)N(Cc3cc(C(F)(F)F)cc(C(F)(F)F)c3)[C@@H]2c2ccc(CO)cc2I)cc1,-0.369,-0.37,-0.548,-2.27,-2.64,-0.812,-0.792 (inactive),-0.366,-0.852,1.19 (inactive),1.02,-3.16 (inactive),-1.99 (inactive),-0.845 (inactive),-0.522 (inactive),-0.974 (inactive),-0.301 (inactive),-0.0582 (inactive),-2.03,-0.325
C=CCNC(=O)[C@@H]1[C@H]2C(=O)O[C@H](c3ccccc3)[C@H](c3ccccc3)N2[C@H](c2ccccc2OCCO)[C@@]12C(=O)Nc1ccc(C#CCC(C(=O)OC)C(=O)OC)cc12,-0.423,-0.695,-0.852,-3.28,-4.17,-1.4,2.37 (inactive),-0.941,-1.96,-1.3 (inactive),-0.679,1.59 (inactive),-8.99 (active),-25.5 (active),2.19 (inactive),1.86 (inactive),0.108 (inactive),-0.263 (inactive),-7.28,-0.0062
COc1ccc(CCNC(=O)[C@@]2(Cc3ccccc3I)c3ccccc3C(=O)N(C3CCCCC3)[C@H]2c2ccc(CO)cc2)cc1,1,2.42,-0.449,-1.93,-2.47,2.5,0.537 (inactive),-0.184,-1.17,-0.584 (inactive),-0.0428,-0.447 (inactive),-0.0298 (inactive),-0.145 (inactive),0.462 (inactive),-2.65 (inactive),0.314 (inactive),0.197 (inactive),-0.0337,0.144
O=C(NCc1ccc(F)cc1)[C@H]1C[C@H]2C(=O)NCC(=O)N2[C@H]1c1ccc(O)cc1,0.139,-0.218,-0.457,-1.49,0.461,0.679,-0.276 (inactive),0.683,0.318,0.54 (inactive),-1.15,0.407 (inactive),0.0901 (inactive),-0.0559 (inactive),-0.0185 (inactive),1.23 (inactive),-0.42 (inactive),-0.806 (inactive),0.18,-0.294
O=C1N(CCS(=O)(=O)c2ccccc2)c2ccccc2[C@H]2OC(c3ccc(OCCCO)cc3)=N[C@@]12Cc1ccccc1,-0.386,0.726,-0.763,-2.18,-2.65,-0.654,0.777 (inactive),-1.19,-2.19,-1.02 (inactive),0.676,-0.148 (inactive),-2.38 (inactive),-0.0331 (inactive),0.755 (inactive),2.01 (inactive),2.46 (inactive),1.13 (inactive),-1.96,0.211
Cc1ccc(S[C@]2(C(=O)O)CC(=O)N(C3CCCCC3)[C@@H]2c2ccc(CO)cc2I)cc1,-0.756,0.505,-0.561,-2.64,-2.13,-1.1,-0.343 (inactive),-0.278,0.0653,0.808 (inactive),0.465,-1.67 (inactive),-0.353 (inactive),-0.664 (inactive),-0.137 (inactive),-0.92 (inactive),0.475 (inactive),0.0129 (inactive),-0.74,-0.0525
CS(=O)(=O)CCOC(=O)C1=CC(CCCO)=CC(c2ccc(CN3CCCC3)cc2)N(Cc2sc3ccccc3c2Cl)C=C1C(=O)OCCS(C)(=O)=O (stereo not given),0.389,0.958,0.888,-1.59,0.16,2.41,0.0187 (inactive),-0.544,-0.299,0.328 (inactive),-0.518,-2.76 (inactive),-0.0646 (inactive),-0.449 (inactive),-0.259 (inactive),0.34 (inactive),0.285 (inactive),0.309 (inactive),-0.0127,-0.247
COCCCNC(=O)[C@@]1(Sc2ccc(C)cc2)CC(=O)N(C2Cc3ccccc3C2)[C@@H]1c1ccc(CO)cc1,0.771,0.544,-0.603,0.762,-0.204,0.17,-0.137 (inactive),0.445,-1.59,0.491 (inactive),0.183,-0.153 (inactive),0.307 (inactive),-0.277 (inactive),0.779 (inactive),-1.35 (inactive),0.897 (inactive),0.568 (inactive),0.222,-0.0367
